Experimental data taken from PubChem BioAssay AID504333 (National Center for Advancing Translational Sciences (NCATS), 2011).
About 16,000 (4.4%) of roughly 360,000 compounds were called active. About 9% were inconclusive and are not listed. Calls come from the whole dose curve; as a rule, active = well fitted inhibition curve with a large enough effect; inconclusive = small, poorly fitted or top-dose-only effect; inactive = no such curve, though single readings can be large or run the other way. Only a selection was taken, and actives are over-represented in it overall.

molecular target: Bromodomain adjacent to zinc finger domain protein 2B (Homo sapiens) (UniProt Q9UIF8); test: qHTS Assay for Inhibitors of BAZ2B; details: AlphaScreen BAZ2B-H3K14Ac peptide displacement; series mostly up to 114 µM; activity change, negative = inhibition: at the top concentration; note: nearly all actives have a fitted effect of over 60% in size
Summary of the method: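 Protein-peptide AlphaScreen: BAZ2B 50 nM, b-H3K14Ac 50 nM, 1x PBS pH 7.4 + 0.01% Tween-20. Preincubation 30 min RT; cpd 30 min RT (top 110 uM); beads 20 min RT, light-protected.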
% is set by controls: 0 for no effect and ±100 for the full control effect; potency is the fitted concentration of half-maximal effect.

Sequence of Bromodomain adjacent to zinc finger domain protein 2B (Homo sapiens) (Q9UIF8 whole entry, looked up, the tested form may be a part): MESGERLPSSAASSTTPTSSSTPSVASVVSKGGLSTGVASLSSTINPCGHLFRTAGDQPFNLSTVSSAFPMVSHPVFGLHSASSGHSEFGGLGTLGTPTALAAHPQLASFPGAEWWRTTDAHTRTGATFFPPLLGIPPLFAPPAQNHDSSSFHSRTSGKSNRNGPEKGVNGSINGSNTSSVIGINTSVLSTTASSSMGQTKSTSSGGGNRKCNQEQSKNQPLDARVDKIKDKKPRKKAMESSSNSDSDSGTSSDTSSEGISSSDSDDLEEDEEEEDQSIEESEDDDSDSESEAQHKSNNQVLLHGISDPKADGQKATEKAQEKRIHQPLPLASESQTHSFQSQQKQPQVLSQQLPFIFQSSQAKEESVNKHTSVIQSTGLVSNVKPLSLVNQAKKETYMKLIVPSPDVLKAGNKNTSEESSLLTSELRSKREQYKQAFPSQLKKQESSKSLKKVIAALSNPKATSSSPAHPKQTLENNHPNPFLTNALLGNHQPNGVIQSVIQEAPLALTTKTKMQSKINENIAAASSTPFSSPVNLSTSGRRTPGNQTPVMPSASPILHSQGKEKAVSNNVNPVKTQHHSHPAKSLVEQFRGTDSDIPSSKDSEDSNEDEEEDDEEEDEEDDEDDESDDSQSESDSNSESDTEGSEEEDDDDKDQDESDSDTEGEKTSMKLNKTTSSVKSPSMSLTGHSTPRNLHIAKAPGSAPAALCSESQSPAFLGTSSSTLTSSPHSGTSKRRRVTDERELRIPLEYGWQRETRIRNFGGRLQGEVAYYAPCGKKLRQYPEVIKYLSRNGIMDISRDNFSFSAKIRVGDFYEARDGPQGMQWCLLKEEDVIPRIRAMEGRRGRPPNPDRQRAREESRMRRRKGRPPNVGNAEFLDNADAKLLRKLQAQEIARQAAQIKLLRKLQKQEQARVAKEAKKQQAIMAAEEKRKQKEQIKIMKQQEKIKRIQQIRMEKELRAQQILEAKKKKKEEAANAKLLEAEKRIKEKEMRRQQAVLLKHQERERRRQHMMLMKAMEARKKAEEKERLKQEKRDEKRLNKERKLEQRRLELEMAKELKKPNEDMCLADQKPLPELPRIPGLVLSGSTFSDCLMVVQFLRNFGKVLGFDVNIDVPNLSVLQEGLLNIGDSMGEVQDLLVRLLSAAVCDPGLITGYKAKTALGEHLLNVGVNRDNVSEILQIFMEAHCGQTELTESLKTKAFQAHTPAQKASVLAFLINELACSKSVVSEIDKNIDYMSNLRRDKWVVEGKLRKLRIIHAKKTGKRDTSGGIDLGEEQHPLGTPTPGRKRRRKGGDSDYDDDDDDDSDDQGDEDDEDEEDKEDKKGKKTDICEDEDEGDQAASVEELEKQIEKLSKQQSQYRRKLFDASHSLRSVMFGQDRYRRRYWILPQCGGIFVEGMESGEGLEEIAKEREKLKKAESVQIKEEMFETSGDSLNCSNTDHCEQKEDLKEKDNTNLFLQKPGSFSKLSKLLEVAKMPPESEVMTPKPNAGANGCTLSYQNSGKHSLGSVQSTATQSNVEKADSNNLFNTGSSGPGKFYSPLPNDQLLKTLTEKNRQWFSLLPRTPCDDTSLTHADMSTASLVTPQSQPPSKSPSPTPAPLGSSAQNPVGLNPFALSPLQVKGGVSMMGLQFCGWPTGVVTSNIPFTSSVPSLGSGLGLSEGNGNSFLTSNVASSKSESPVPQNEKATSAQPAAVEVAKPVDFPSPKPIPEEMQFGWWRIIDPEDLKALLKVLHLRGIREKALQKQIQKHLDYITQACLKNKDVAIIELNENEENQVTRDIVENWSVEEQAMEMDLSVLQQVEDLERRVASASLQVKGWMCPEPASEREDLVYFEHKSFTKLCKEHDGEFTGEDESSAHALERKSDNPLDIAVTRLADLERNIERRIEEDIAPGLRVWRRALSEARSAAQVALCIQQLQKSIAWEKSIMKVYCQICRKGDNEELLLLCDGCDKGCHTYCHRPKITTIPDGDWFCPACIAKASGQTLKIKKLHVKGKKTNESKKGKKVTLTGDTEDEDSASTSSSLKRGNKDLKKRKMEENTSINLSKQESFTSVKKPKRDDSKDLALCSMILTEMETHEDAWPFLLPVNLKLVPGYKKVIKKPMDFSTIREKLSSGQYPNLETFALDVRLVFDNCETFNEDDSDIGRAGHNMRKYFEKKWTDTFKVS

Activity change, negative = inhibition, inactive:
COc1ccc(CNC(=O)c2cc3c(=O)[nH]c4ccc(C)cc4c3s2)c(OC)c1 9.8%, Cc1ccc(S(=O)(=O)Nc2nc3ccccc3nc2N2CCc3ccccc3C2)cc1 -0.716%, COc1ccc(C(=O)Nc2nonc2-c2ccc(OC)c(OC)c2)cc1Cl 5.28%, O=C(N/N=C/c1ccc(Br)o1)c1cncc(Br)c1 -25.5%, COc1ccc(-c2nc(C)c(CCNC(=O)c3ccc(C(F)(F)F)cc3)s2)cc1OC 3.9%, Cc1ccc2oc(=O)c3cnn(CC(=O)N4CCN(c5cccc(Cl)c5)CC4)c3c2c1 2.22%, O=C(COc1ccccc1[N+](=O)[O-])N/N=C/c1ccc[nH]1 -11.5%, O=C1N/C(=C/c2cccn2-c2ccccc2)C(=O)N1c1cccc(Cl)c1 -0.902%, CCOc1ccccc1CNC(=O)Nc1cn(CC(C)C)c(=O)c2ccccc12 -2.98% [at 57.1 µM], CCOC(=O)c1cc2cc3ccccc3cc2oc1=O -24.2%, CCS(=O)(=O)N1CCc2cc(C(=O)N3CCN(c4ccccc4OC)CC3)ccc21 -2.3%, CCC(=O)N1N=C(c2ccc(OC)cc2)CC1c1cn(-c2ccccc2)nc1-c1cccs1 (stereo unspecified) -5.53%, CCC(=O)N1c2ccccc2CC1C(=O)N1CCN(c2cccc(OC)c2)CC1 (stereo unspecified) -5.26%, O=C(Nc1ncccc1O)c1ccc(C(=O)c2ccccc2)cc1 -32.2%, COc1ccc2nc(SCc3ccccc3)nc(C)c2c1 199%, COc1ccc2oc(-c3ccc(C)c(NC(=O)c4sc5ccccc5c4Cl)c3)nc2c1 -16.3%, O=c1c2ccccc2ncn1/N=C/c1ccccc1 0.598%, CC1CCN(CC(O)COc2ccc(C(=O)c3ccccc3)cc2)CC1 (stereo unspecified) 9.12%, O=C(CN1C(=O)CCC1=O)Nc1ccc(S(=O)(=O)N2CCOCC2)cc1 -5.81%, COc1cc(-c2nn3c(-c4cccc(C)c4)nnc3s2)cc(OC)c1OC -1.78%, O=C(Nc1ccc(F)cc1)N1CCN(c2ccc(F)cc2)CC1 2.02%, Cc1ccc(CNC(=O)CCc2c(C)nc3c(c(C)nn3-c3ccccc3)c2C)cc1 -0.737%, C/C(=N\N1CCN(Cc2ccc(C)cc2)CC1)c1ccco1 -28.7%, COc1ccc(N2CCN(S(=O)(=O)CCNC(=O)C(c3ccccc3)c3ccccc3)CC2)cc1 1.98%, O=S(=O)(NCc1ccco1)c1cnc(Cl)c(Cl)c1 1.63%, CCOc1ccccc1C(=O)Nc1ccc(S(=O)(=O)N2CCCCC2c2cccnc2)cc1 (stereo unspecified) 0.817%, Cn1nnnc1SCCCNCc1cccc(OCc2ccc(Cl)cc2)c1 -10.3%, O=C(NCCc1ccc(Cl)cc1)c1ccc2c(c1)N(Cc1ccc(F)cc1)C(=O)CS2 -2.79%, CN(C(=O)CSc1nnc(NC(=O)Nc2ccccc2)s1)c1ccccc1 -3.45%, Cc1ccc(Cl)cc1N1CCN(C(=O)CN2C(=O)COc3ccc(S(=O)(=O)N4CCOCC4)cc32)CC1 4.23%, Cc1cccc(-n2ncc(C(=O)N3CCN(c4ccc(Cl)cc4)CC3)c2C2CCN(C(=O)OC(C)(C)C)CC2)c1 -17.4% [at 57.1 µM], Cc1ccccc1CNC(=O)CCCn1nc(C)c2sc3ccccc3c2c1=O -3.88%, Cc1ccccc1CSc1nnc(Cn2c(=O)sc3ccccc32)n1C -2.9%, Cc1cccc(NC(=S)NCCc2ccc(Cl)cc2)c1C -6.6%, COc1ccc(C)cc1N(CC(=O)N1CCC(C)CC1)S(=O)(=O)c1ccc(C)cc1 -0.594%, CC1CCCCN1CC(=O)N1CCCc2c1c(=O)oc1ccc(OCc3ccccc3)cc21 (stereo unspecified) -34%, CCC(=O)Nc1cccc(C(=O)OCc2cc(=O)n3nc(CC)sc3n2)c1 -13.9%, CN(C)S(=O)(=O)c1ccc(Oc2ccc(S(=O)(=O)N(C)C)cc2)cc1 0.486%, CC(C)c1ccc(Cc2nnc(NCCCO)[nH]c2=O)cc1 -1.73%, Cc1ccccc1Nc1nc(N)nc(CSc2ccccc2)n1 -3.17%, O=C(Nc1ccc(F)cc1F)c1ccc2c(=O)n3c(nc2c1)CCCCC3 -1.2%, COc1ccccc1CNC(=O)C(Cc1ccccc1)NS(=O)(=O)c1ccc2c(c1)oc(=O)n2C (stereo unspecified) -17.6%

Potency, active:
COc1cc(-c2nnc(NC(=O)C3=COCCO3)o2)cc(OC)c1OC 39.8 µM, c1ccc(CSc2nnc(-c3ccco3)c(-c3ccco3)n2)cc1 20 µM, Nc1ccccc1SC(C[N+](=O)[O-])c1ccccc1 (stereo unspecified) 44.7 µM, CC1CC(=S)Nc2ccccc2N1Cc1ccccc1 (stereo unspecified) 39.8 µM, Cc1oc2cc([N+](=O)[O-])c(O)c([N+](=O)[O-])c2c1C(=O)c1ccc(Br)cc1 35.5 µM, Cc1cc(NC(=O)CSc2nnc(-c3ccc(Cl)s3)o2)no1 39.8 µM, O=[N+]([O-])c1cc(C(F)(F)F)ccc1NN=C1CCCC1 10 µM, Cc1ccc(Nc2ccccc2N)cc1 44.7 µM, CCS(=O)(=O)C1=NSC2=NC(=O)/C(=C\c3ccc(OS(=O)(=O)c4ccccc4)cc3)C(=N)N21 56.2 µM
